Calls of active or inactive are those of the source.
Test system: Neuregulin-1 EGF-like domain
Experiment: binders of neuregulin-1 EGF-like domain, primary screen, biochemical, small-molecule microarray, 635 nm fluorescence (AID 1081);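 note: binding of the protein to compounds printed on small-molecule microarray slides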
Details: small-molecule microarray binding, higher = more signal
`O=C1OCCC/C=C\[C@H]2OC34C=CCN(Cn5nnc6ccccc65)C(=O)[C@H]3N(CCCO)C(=O)[C@@H]4C12` (stereo not given in full) gave a composite z-score of 1.13. In the case of `CC(C)N1C(=O)c2ccccc2[C@](C)(C(=O)NC2CC2)[C@@H]1c1ccc(CO)cc1`, the composite z-score was 1.21. `O=C1C2C=CC(C(O)CCc3ccccc3)N(Nc3ccccc3)C2C(=O)N1c1ccccc1` (stereo not given) gave a composite z-score of 1.22. With `O=C1O[C@H](c2ccccc2)[C@H](c2ccccc2)N2[C@H]1[C@@H](C(=O)N1CCCCCCC1)[C@]1(C(=O)Nc3ccc(C#CC4=CCCCC4)cc31)[C@H]2c1ccc(O)cc1` the composite z-score was 1.54. With `CC(C)OC(=O)C1=CCC(c2cccc(Cl)c2)O1` (stereo not given) the composite z-score was 1.06. With `C=CCN1C(=O)[C@@]2(O[C@@H](CCO)[C@H]([Si](C)(C)c3ccc(OC)cc3)[C@H]2C)c2cc(N3C(=O)COc4ccccc43)ccc21` the composite z-score was 0.746. In the case of `C=CCC(OC(C)=O)[C@@H]1[C@@H](N(Cc2ccc(-c3ccccc3)cc2)C(=O)c2ccc(C)cc2)c2cc(OCCCO)ccc2N1C(=O)c1ccc2ccccc2n1` (stereo not given in full), the composite z-score was -0.325. `COCCOC(=O)N1C(=O)[C@@]2(c3cc(C#CC4=CCCCC4)ccc31)[C@H](c1ccc(OCCO)cc1)N1[C@H](c3ccccc3)[C@H](c3ccccc3)OC(=O)[C@H]1[C@@H]2C(=O)Nc1nc2ccccc2s1` gave a composite z-score of 1.12. For `O=[N+]([O-])c1ccc(C[n+]2ccc(CCCO)cc2)o1`, the composite z-score was 1.29. For `C=C(C)[C@@H]1CC=C(C(O)C2C=CC3C(=O)N(Cc4ccccc4)C(=O)C3N2n2cnnc2)CC1` (stereo not given in full), the composite z-score was 0.703. For `CCCNC(=O)[C@@]1(C)c2ccccc2C(=O)N(Cc2cc(F)cc(C(F)(F)F)c2)[C@H]1c1ccc(CO)cc1`, the composite z-score was 0.146. For `CO[C@H]1O[C@H](CO)[C@@H](OC(=O)Nc2cccc(F)c2)[C@H](OC(=O)Nc2ccccc2-c2ccccc2)[C@@H]1OC(=O)Nc1ccccc1-c1ccccc1`, the composite z-score was 1.29. For `CCOC(=O)N1C(c2ccc(OCCCO)cc2)=NC(C(=O)OC)N1C(=O)OCC` (stereo not given), the composite z-score was 1.14. With `COCCCNC(=O)[C@@]1(Cc2ccccc2I)c2ccccc2C(=O)N(Cc2ccccc2)[C@H]1c1ccc(CO)cc1` the composite z-score was 1.34. `COc1ccc(C#Cc2ccc3c(c2)[C@]2(C(=O)N3)[C@H](C(=O)N3CCN(c4ncccn4)CC3)[C@H]3C(=O)O[C@H](c4ccccc4)[C@H](c4ccccc4)N3[C@@H]2c2ccc(O)cc2)cc1` gave a composite z-score of 1.17. In the case of `CN(C)CCCC[C@@H]1NC(=O)[C@@H]2C[C@H](C(=O)NCc3ccc(F)cc3)[C@H](c3cccc(OCCO)c3)N2C1=O`, the composite z-score was 1.02. `O=C1O[C@@H](c2ccccc2)[C@@H](c2ccccc2)N2[C@@H](c3ccc(O)cc3)[C@]3(C(=O)Nc4ccc(C#CCCO)cc43)[C@@H](C(=O)O)[C@H]12` showed a composite z-score of 1.07. With `CC(C)NC(=O)[C@@]1(c2ccc([N+](=O)[O-])cc2)CC(=O)N(C(C)C)[C@@H]1c1ccc(CO)cc1` the composite z-score was 0.697. For `C=CCC(OC(C)=O)[C@@H]1[C@@H](N(Cc2ccc(-c3cccc(C(F)(F)F)c3)o2)C(=O)Cc2ccc(OC)cc2)c2cc(OCCCO)ccc2N1C(=O)Cc1ccc(OC)cc1` (stereo not given in full), the composite z-score was -0.92. In the case of `C[n+]1ccc2ccc(O)cc2c1`, the composite z-score was 0.767. In the case of `C=C(CCCC)/C(=C/C[C@H](OC(C)=O)c1ccc(CO)o1)c1cc(C(=O)OC)ccc1OC`, the composite z-score was 0.888. Molecule `COCCOC(=O)N1C(=O)[C@@]2(c3cc(C#Cc4ccc(OC)cc4)ccc31)[C@H](c1ccc(OCCO)cc1)N1[C@H](c3ccccc3)[C@H](c3ccccc3)OC(=O)[C@H]1[C@@H]2C(=O)N1CCc2cc(OC)c(OC)cc2C1` has a composite z-score of 0.981. In the case of `CC(C)C(O)C1C=CC2C(=O)N(C)C(=O)C2N1N1CCCCC1` (stereo not given), the composite z-score was 1.24. For `CCN(CC)c1ccc(N2CC=CC34O[C@@H]5C=CCOC(=O)[C@@H]5[C@H]3C(=O)N(CCCCCO)[C@@H]4C2=O)cc1` (stereo not given in full), the composite z-score was 1.53. `Cc1cc(C)c(C(O)C2C=CC3C(=O)NC(=O)C3N2Nc2ccccn2)c(C)c1` (stereo not given) showed a composite z-score of 0.986.

Test system: not listed separately
Experiment: FRG1 promoter luciferase signal modulators, primary screen, FRG1 inhibition for FSHD, cell-based, C2C12 myotubes, firefly/Renilla luciferase, luminescence (AID 1084)
Details: higher = more signal, called active from +8 up or from −8 down
For `O=C1c2ccccc2[C@](Cc2ccccc2I)(C(=O)O)[C@H](c2ccc(CO)cc2)N1Cc1ccccc1C(F)(F)F`, the z-score was -0.524 (inactive). For `C=CCN1C(=O)[C@@]2(O[C@@H](CCO)[C@H]([Si](C)(C)c3ccc(OC)cc3)[C@H]2C)c2cc(NC(C)=O)ccc21`, the z-score was -0.174 (inactive). In the case of `O=C1O[C@@H](c2ccccc2)[C@@H](c2ccccc2)N2[C@@H](c3ccc(O)cc3)[C@]3(C(=O)Nc4ccccc43)[C@@H](C(=O)NC[C@H](O)c3ccccc3)[C@H]12`, the z-score was -1.23 (inactive). With `C=C(CCCC)C(=O)CC[C@@H](OC(=O)c1ccccc1-c1ccccc1C(=O)O)c1ccc(CO)o1` the z-score was -0.161 (inactive). In the case of `COCCOC(=O)N1C(=O)[C@@]2(c3cc(C#CCCO)ccc31)[C@H](c1ccc(O)cc1)N1[C@H](c3ccccc3)[C@H](c3ccccc3)OC(=O)[C@H]1[C@@H]2C(=O)N1CCCCCCC1`, the z-score was -0.73 (inactive). For `O=C(NCC(O)CO)[C@]1(CCS(=O)(=O)c2ccccc2)N=C(c2ccc(OCCCO)cc2)O[C@@H]1c1ccccc1` (stereo not given in full), the z-score was 0.47 (inactive). With `CC(C)NC(=O)[C@@H]1c2ccccc2C(=O)N(C2CCCCC2)[C@H]1c1ccc(CO)cc1` the z-score was 0.492 (inactive). With `CCOC(=O)C=Cc1cccc(OC)c1O` the z-score was 6.99 (inactive). With `NC(=O)NCC#Cc1ccc2c(c1)[C@]1(C(=O)N2)[C@H](C(=O)NC[C@H](O)c2ccccc2)[C@H]2C(=O)O[C@H](c3ccccc3)[C@H](c3ccccc3)N2[C@@H]1c1ccccc1OCCO` the z-score was -0.167 (inactive). For `CN1C(=O)C2C(C1=O)C1C=C(c3ccc(CO)cc3)C2C(C2CC2)N1Cc1cc2c(cc1Br)OCO2` (stereo not given), the z-score was -4.12 (inactive). In the case of `O=C1OCCC/C=C\[C@H]2OC34C=CCN(Cn5nnc6ccccc65)C(=O)[C@H]3N(CCCO)C(=O)[C@@H]4C12` (stereo not given in full), the z-score was -0.126 (inactive). For `CC(C)N1C(=O)c2ccccc2[C@](C)(C(=O)NC2CC2)[C@@H]1c1ccc(CO)cc1`, the z-score was -0.0117 (inactive). In the case of `O=C1C2C=CC(C(O)CCc3ccccc3)N(Nc3ccccc3)C2C(=O)N1c1ccccc1` (stereo not given), the z-score was 0.0878 (inactive). In the case of `O=C1O[C@H](c2ccccc2)[C@H](c2ccccc2)N2[C@H]1[C@@H](C(=O)N1CCCCCCC1)[C@]1(C(=O)Nc3ccc(C#CC4=CCCCC4)cc31)[C@H]2c1ccc(O)cc1`, the z-score was 0.805 (inactive). In the case of `CC(C)OC(=O)C1=CCC(c2cccc(Cl)c2)O1` (stereo not given), the z-score was -0.716 (inactive). For `C=CCN1C(=O)[C@@]2(O[C@@H](CCO)[C@H]([Si](C)(C)c3ccc(OC)cc3)[C@H]2C)c2cc(N3C(=O)COc4ccccc43)ccc21`, the z-score was -1.54 (inactive). For `C=CCC(OC(C)=O)[C@@H]1[C@@H](N(Cc2ccc(-c3ccccc3)cc2)C(=O)c2ccc(C)cc2)c2cc(OCCCO)ccc2N1C(=O)c1ccc2ccccc2n1` (stereo not given in full), the z-score was -1.24 (inactive). With `COCCOC(=O)N1C(=O)[C@@]2(c3cc(C#CC4=CCCCC4)ccc31)[C@H](c1ccc(OCCO)cc1)N1[C@H](c3ccccc3)[C@H](c3ccccc3)OC(=O)[C@H]1[C@@H]2C(=O)Nc1nc2ccccc2s1` the z-score was 1.89 (inactive). In the case of `O=[N+]([O-])c1ccc(C[n+]2ccc(CCCO)cc2)o1`, the z-score was 0.472 (inactive). For `C=C(C)[C@@H]1CC=C(C(O)C2C=CC3C(=O)N(Cc4ccccc4)C(=O)C3N2n2cnnc2)CC1` (stereo not given in full), the z-score was 0.225 (inactive). For `CCCNC(=O)[C@@]1(C)c2ccccc2C(=O)N(Cc2cc(F)cc(C(F)(F)F)c2)[C@H]1c1ccc(CO)cc1`, the z-score was -0.92 (inactive). In the case of `CO[C@H]1O[C@H](CO)[C@@H](OC(=O)Nc2cccc(F)c2)[C@H](OC(=O)Nc2ccccc2-c2ccccc2)[C@@H]1OC(=O)Nc1ccccc1-c1ccccc1`, the z-score was 1.16 (inactive). For `CCOC(=O)N1C(c2ccc(OCCCO)cc2)=NC(C(=O)OC)N1C(=O)OCC` (stereo not given), the z-score was 1.37 (inactive). In the case of `COCCCNC(=O)[C@@]1(Cc2ccccc2I)c2ccccc2C(=O)N(Cc2ccccc2)[C@H]1c1ccc(CO)cc1`, the z-score was -4.46 (inactive). With `COc1ccc(C#Cc2ccc3c(c2)[C@]2(C(=O)N3)[C@H](C(=O)N3CCN(c4ncccn4)CC3)[C@H]3C(=O)O[C@H](c4ccccc4)[C@H](c4ccccc4)N3[C@@H]2c2ccc(O)cc2)cc1` the z-score was 0.437 (inactive). With `CN(C)CCCC[C@@H]1NC(=O)[C@@H]2C[C@H](C(=O)NCc3ccc(F)cc3)[C@H](c3cccc(OCCO)c3)N2C1=O` the z-score was 1.36 (inactive). With `O=C1O[C@@H](c2ccccc2)[C@@H](c2ccccc2)N2[C@@H](c3ccc(O)cc3)[C@]3(C(=O)Nc4ccc(C#CCCO)cc43)[C@@H](C(=O)O)[C@H]12` the z-score was -0.55 (inactive). In the case of `CC(C)NC(=O)[C@@]1(c2ccc([N+](=O)[O-])cc2)CC(=O)N(C(C)C)[C@@H]1c1ccc(CO)cc1`, the z-score was -0.31 (inactive). With `C=CCC(OC(C)=O)[C@@H]1[C@@H](N(Cc2ccc(-c3cccc(C(F)(F)F)c3)o2)C(=O)Cc2ccc(OC)cc2)c2cc(OCCCO)ccc2N1C(=O)Cc1ccc(OC)cc1` (stereo not given in full) the z-score was 0.0712 (inactive). In the case of `C[n+]1ccc2ccc(O)cc2c1`, the z-score was 1.53 (inactive). For `C=C(CCCC)/C(=C/C[C@H](OC(C)=O)c1ccc(CO)o1)c1cc(C(=O)OC)ccc1OC`, the z-score was -0.313 (inactive). With `COCCOC(=O)N1C(=O)[C@@]2(c3cc(C#Cc4ccc(OC)cc4)ccc31)[C@H](c1ccc(OCCO)cc1)N1[C@H](c3ccccc3)[C@H](c3ccccc3)OC(=O)[C@H]1[C@@H]2C(=O)N1CCc2cc(OC)c(OC)cc2C1` the z-score was -0.948 (inactive). With `CC(C)C(O)C1C=CC2C(=O)N(C)C(=O)C2N1N1CCCCC1` (stereo not given) the z-score was 0.554 (inactive). For `CCN(CC)c1ccc(N2CC=CC34O[C@@H]5C=CCOC(=O)[C@@H]5[C@H]3C(=O)N(CCCCCO)[C@@H]4C2=O)cc1` (stereo not given in full), the z-score was -0.309 (inactive). With `Cc1cc(C)c(C(O)C2C=CC3C(=O)NC(=O)C3N2Nc2ccccn2)c(C)c1` (stereo not given) the z-score was 1.03 (inactive).

From PubChem BioAssay
